The test system of experiment [1] is CRL-7250. Kind of experiment: Cytotoxic Profiling of Annotated Libraries Using Quantitative High-Throughput Screening (AID 1296008). For max response: % is set by controls: 0 for no effect and ±100 for the full control effect. Note: nearly all actives have a fitted effect of over 60% in size. Note: potency is the fitted concentration of half-maximal effect. As to conditions: Five cell lines viability, CellTiter-Glo ATP luminescence, 48-72 h; max response: active compounds read low. The essentials: (§1)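 Compounds were pin-transferred onto cells and incubated 48 or 72 hr at 37 degree Celsius, 95% humidity. CellTiter-Glo was added, plates sat 10 min at room temperature, then ATP-coupled luminescence was imaged as the viability read-out.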

Experiment [2] relates to HEK293. Described as above. As to conditions: Five cell lines viability, CellTiter-Glo ATP luminescence, 48-72 h; max response: active compounds read low. Put shortly: as §1
For experiment [3], the system named is KB-3-1. The experiment is described as above. Particulars: Five cell lines viability, CellTiter-Glo ATP luminescence, 48-72 h; max response: active compounds read low. The essentials:
as §1

For experiment [4], the system named is NIH3T3. Described as above. Particulars: Five cell lines viability, CellTiter-Glo ATP luminescence, 48-72 h; max response: active compounds read low. Put shortly: as §1
Experiment [5] deals with MCC-13. Briefly: qHTS assay to identify novel small-molecules to repurpose for Merkel cell carcinoma treatment (AID 1296009). Note: nearly all actives have a fitted effect of over 60% in size. Note: potency is the fitted concentration of half-maximal effect. Particulars: MCC and control cell lines, CellTiter-Glo viability, 72 h; series mostly up to 46 µM. Put shortly: (§2)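 Cells exposed to NPC (8-point) and MIPE (11-point) compound dilutions for 72 hr at 37 degree celsius; viability read by CellTiter-Glo luminescence, normalized to no-cell and DMSO in-plate controls.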

Experiment [6] concerns MCC-26. Described as above. As to conditions: MCC and control cell lines, CellTiter-Glo viability, 72 h; series mostly up to 46 µM. Put shortly:
as §2

For experiment [7], the system named is MKL-1. The experiment is described as above. As to conditions: MCC and control cell lines, CellTiter-Glo viability, 72 h; series mostly up to 46 µM. Put shortly:
as §2

Experiment [8] relates to MKL-2. Described as above. As to conditions: MCC and control cell lines, CellTiter-Glo viability, 72 h; series mostly up to 46 µM. The essentials:
as §2

The test system of experiment [9] is UISO. The description is as above. As to conditions: MCC and control cell lines, CellTiter-Glo viability, 72 h; series mostly up to 46 µM. The essentials:
as §2

In experiment [10] the test system is WaGa. Described as above. Particulars: MCC and control cell lines, CellTiter-Glo viability, 72 h; series mostly up to 46 µM. Put shortly: as §2
Experiment [11] deals with C33A. Kind of experiment: Primary qHTS to identify gynecologic anti-cancer compounds using libraries of approved drugs and bioactive compounds (AID 1345084). Note: % is set by controls: 0 for no effect and ±100 for the full control effect; nearly all actives have a fitted effect of over 55% in size. As to conditions: Gynecologic cancer cell panel viability, ATPlite luminescence, 48 h; series mostly up to 57.5 µM. The essentials:
(§3)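 Luminescence from the ATPlite ATP-monitoring reagent indicates viable cell number; lower signal means cytotoxicity. Cells received compound 16 h after seeding and were exposed for 48 h across five concentrations.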

Experiment [12] has as its system CAOV3. The experiment is described as above. As to conditions: Gynecologic cancer cell panel viability, ATPlite luminescence, 48 h; series mostly up to 57.5 µM. Put shortly:
as §3

The subject of experiment [13] is CASKI. Described as above. Particulars: Gynecologic cancer cell panel viability, ATPlite luminescence, 48 h; series mostly up to 57.5 µM. Put shortly: as §3
The test system of experiment [14] is Es-2. The experiment is described as above. As to conditions: Gynecologic cancer cell panel viability, ATPlite luminescence, 48 h; series mostly up to 57.5 µM. Put shortly:
as §3

Experiment [15] deals with HaCat. Kind of experiment: Cytotoxic Profiling of Annotated Libraries Using Quantitative High-Throughput Screening (AID 1296008). For max response: % is set by controls: 0 for no effect and ±100 for the full control effect. Note: nearly all actives have a fitted effect of over 60% in size. Note: potency is the fitted concentration of half-maximal effect. Particulars: Five cell lines viability, CellTiter-Glo ATP luminescence, 48-72 h; max response: active compounds read low. Put shortly: as §1
For experiment [16], the system named is HACAT. Briefly: qHTS assay to identify novel small-molecules to repurpose for Merkel cell carcinoma treatment (AID 1296009). Note: nearly all actives have a fitted effect of over 60% in size. Note: potency is the fitted concentration of half-maximal effect. Particulars: MCC and control cell lines, CellTiter-Glo viability, 72 h. The essentials: as §2
The test system of experiment [17] is HEK293T. Described as above. As to conditions: MCC and control cell lines, CellTiter-Glo viability, 72 h; at 44.8 µM (top of the series) unless noted. The essentials: as §2
Experiment [18] concerns W2. Briefly: qHTS profiling for inhibitors of Plasmodium falciparum proliferation (AID 504749). Particulars: P. falciparum in erythrocytes, SYBR Green DNA, 72 h; series mostly up to 28.7 µM. Put shortly:
(§4)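 P. falciparum-infected erythrocytes (0.3% parasitemia, 2.5% hematocrit final) were exposed to compounds for 72 h at 37 C in 5% CO2, then lysed with SYBR Green buffer overnight at room temperature; parasite DNA fluorescence was normalized to artemisinin and DMSO controls.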

In experiment [19] the test system is TAB165. Described as above. As to conditions: P. falciparum in erythrocytes, SYBR Green DNA, 72 h; series mostly up to 28.7 µM. Put shortly: as §4
[20] abbreviates: at 44.8 µM (top of the series) unless noted.

SMILES strings stand for the structures. Values joined by “and” are separate entries in the source; they are usually repeats but may differ in a detail not shown here. Equal values may be shown once. Records with an inconclusive call do not appear. A number with no mark means an inactive call. Active and inactive are the calls of the source. Calls come from the whole dose curve; as a rule, active = well fitted curve in the direction sought with a large enough effect; inconclusive = small, poorly fitted or top-dose-only effect, or another doubt; inactive = no such curve, though single readings can be large; an effect the other way counts as inactive or inconclusive.

We go through seven molecules from PubChem BioAssay (NCATS).

Take `CC1(C)Oc2ccc(C#N)cc2[C@@H](N2CCCC2=O)[C@@H]1O`: in experiment [1], the molecule was called inactive. Also, the max response in experiment [2] was -3.16%; in [3], -0.98% and -8.03%; in experiment [4], -6.15%. For the same molecule, the Potency entry in [5], in experiment [6], in [7], in experiment [8], in experiment [9] and in experiment [10] was “inactive” throughout. In addition, the Potency entry in [11], in experiment [12], in experiment [13] and in [14] was “inactive” each time.
As for `CN(C)CCCN1c2ccccc2CCc2ccccc21`, the max response in experiment [1] was 0.991%; in experiment [15] it was -28.4%; in experiment [3], -10.8%; in experiment [4], -1.95%. For the same molecule, the Potency in experiment [2] was 13.3 µM (active); in experiment [10] it was 23.7 µM (active). Besides, the Potency result in experiment [5], in [6], in experiment [7], in [11], in experiment [12] and in [13] was “inactive” each time.
Take `O=C(O)Cc1sc(-c2ccccc2)nc1-c1ccc(Cl)cc1`: the figures for the max response in [1] and in [4] were 3.43% and -0.692%, respectively. Moreover, the molecule was called inactive in experiment [2], in experiment [15], in [16] (setting [20]) and in [17]. Besides, the Potency entry in experiment [5], in experiment [6], in [7], in experiment [8], in [9] and in experiment [10] was “inactive” in each case. The Potency entry in experiment [11], in experiment [13] and in experiment [14] was “inactive” throughout.
As for `C[C@]12C[C@H](O)[C@H]3[C@@H](CCC4=CC(=O)CC[C@@]43C)[C@@H]1CC[C@@H]2C(=O)CO`, the Potency entry in experiment [18], in experiment [5], in experiment [6], in experiment [7], in experiment [8] and in experiment [9] was “inactive” throughout. Further, the Potency result in [10], in experiment [11], in experiment [12], in [13] and in [14] was “inactive” each time. The max response in experiment [1] is 3.36%; in experiment [15], 1.38%. Further, the molecule was classed as inactive in [2] and in [17].
Take `CC(C)C(=O)c1c(C(C)C)nn2ccccc12`: the max response in experiment [1] was -8.07%; in experiment [2], -1.74%; in [15], 2.88%; in experiment [3], -2.88%; in experiment [4] it was -15.3%. Also, the Potency entry in experiment [5], in experiment [7], in [8], in [9], in experiment [10] and in experiment [11] was “inactive” each time. Moreover, the Potency result in experiment [12], in [13] and in [14] was “inactive” each time.
Regarding `C[C@@H]1CN(c2c(F)c(F)c3c(=O)c(C(=O)O)cn(C4CC4)c3c2F)C[C@H](C)N1`, the Potency result in [19], in [18], in experiment [5], in [6], in experiment [7] and in experiment [8] was “inactive” in each case. In addition, the Potency entry in [9], in experiment [10], in [11], in [12], in experiment [13] and in experiment [14] was “inactive” throughout. In addition, the max response in [1] was -3.49% and -4.42%; in [2], -18.5% and -5.83%; in experiment [4], -2.2% and -0.725%. The outcome in [15], in experiment [16] (at 9.27 µM (top of the series)) and in [16] (at 17.4 µM (top of the series)) was inactive.
On to `O=c1cc[nH]c(=S)[nH]1`, for which the Potency entry in [19], in experiment [18], in experiment [5], in [6], in experiment [7] and in [8] was “inactive” throughout. In addition, the Potency entry in [9], in experiment [10], in experiment [11], in [12], in experiment [13] and in [14] was “inactive” each time. Moreover, the max response in experiment [1] is 1.22%; in experiment [4], -2.25%. The molecule was classed as inactive in experiment [2], in experiment [15], in experiment [16] (setting [20]) and in experiment [17].
